According to PubChem BioAssay AID2278 (National Center for Advancing Translational Sciences (NCATS), 2010):
Records with an inconclusive call do not appear. The source made the active and inactive calls. Calls come from the whole dose curve; as a rule, active = well fitted curve in the direction sought with a large enough effect; inconclusive = small, poorly fitted or top-dose-only effect, or another doubt; inactive = no such curve, though single readings can be large or run the other way.

These molecules were tested against Group 10 secretory phospholipase A2 (Mus musculus) (UniProt Q9QXX3) (assay: Secondary Assay for Inhibitors of Ubiquitin-specific Protease USP2a: PLA2 Counterscreen). Conditions: purified murine PLA2, NBD C6-HPC fluorescence; series mostly up to 57.5 µM; activity change, negative = inhibition: at the top concentration.
Description: NIH Molecular Libraries Screening Centers Network [MLSCN] NIH Chemical Genomics Center [NCGC] MLSCN Grant: XO1-MH079852-01 PI Name: Nicholson, Ben. Progenra Inc, Malvern, PA NCGC Assay Overview: Homeostasis of cellular proteins is maintained through a combination of synthesis and degradation. The pathway that accounts for the majority of protein degradation is the ubiquitin-proteasomal pathway. Ubiquitin (Ub) is highly conserved in all cells and the generation of a multi-Ub chain typically targets proteins for degradation by the proteasome. However, ubiquitination is highly reversible and dynamic. Deubiquitination, the reverse process, is catalyzed through the action of enzymes referred to as isopeptidases or deubiquitinating enzymes (DUBs). This group of enzymes is collectively responsible for maintaining adequate pools of free ubiquitin and regulating the ubiquitination status of cellular proteins. The class of DUBs referred to as the ubiquitin-specific proteases (USP) family functions endoproteolytically to cleave Ub chains from a wide range of protein substrates. USP2a deubiquitinates fatty acid synthase (FASN) which has recently been identified as an emerging oncology target. To identify inhibitors of USP2a a cell-free assay was employed. This is assay is a counterscreen used for the for the USP2a-PLA2 coupled assay. In this assay the murine PLA2 reporter enzyme is screened alone using NBD C6-HPC (Invitrogen) as a fluorogenic substrate.
NCGC Assay Protocol Summary: The assay buffer, prepared fresh at the day of the assay, contains 20mM Tris-HCl pH 8.0, 2mM CaCl2, 2mM beta-mercaptoethanol, 0.1% DMSO. 3ul of 10nM (5nM final) free PLA2, which is stored on ice, is dispensed into a medium-binding black solid Kalypsys 1,536 well plate using the Aurora BioRaptr. The assay plate is then pinned with 23nL compound with the Kalypsys pintool. The controls were pinned as follows: row 31 2M NEM and row 32 DMSO. Subsequently, 3uL 40uM (20uM final) NBD C6-HPC (stored on ice and protected from light) were dispensed into the plate using the BioRaptr dispenser. Plates were read immediately on an Envision (Perkin Elmer) plate reader using wavelengths of Ex 460nm /Em 535nm. Then, the assay plates were incubated for 2.5 hours and read again on the Envision using the same settings. Data were normalized to the to AC100 inhibition (NEM). Concentration-response curves were fitted to the normalized data and the concentration-response curves were then classified based on curve quality (r2), response magnitude and degree of measured activity. The time zero reading was used to flag fluorescence artifacts. Keywords: ubiquitination, deubiquitination, proteases, profluorescent, MLSMR, MLSCN, NIH Roadmap, qHTS, NCGC

Sequence of Group 10 secretory phospholipase A2 (Mus musculus) (Q9QXX3 whole entry, looked up): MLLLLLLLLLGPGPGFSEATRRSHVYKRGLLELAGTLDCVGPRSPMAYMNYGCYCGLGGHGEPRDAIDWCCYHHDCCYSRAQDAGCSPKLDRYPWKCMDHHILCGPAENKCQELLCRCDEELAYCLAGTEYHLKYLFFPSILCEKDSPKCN

Row | Compound | activity change, negative = inhibition | Potency
1 | Oc1c(C(Nc2ccccn2)c2ccccc2F)ccc2cccnc12 (stereo not given) | 8.56% (inactive) | –
2 | Cc1cc(C)cc(NC(=O)c2sc3nc4n(c(=O)c3c2C)N=C(c2ccccc2)CS4)c1 | – | 20 µM (active)
3 | Cc1cc(C)c2nc(N(Cc3cccnc3)C(=O)CCS(=O)(=O)c3ccccc3)sc2c1 | 6.88% (inactive) | –
4 | COc1ccc(C2=CC(c3cccc(C)c3)n3nnnc3N2)cc1 (stereo not given) | -30.1% (inactive) | –
5 | CC(=O)Nc1ccc(NC(=O)Cn2nc(C(=O)Nc3ccc(C)cc3)ccc2=O)cc1 | 9.94% (inactive) | –
6 | CCCCn1c(SCC(=O)NCCCOC)nc2c(sc3ccccc32)c1=O | 4.02% (inactive) | –
7 | O=C(CSc1nc(=O)n(Cc2ccccn2)c2c1CCC2)Nc1ccccc1 | 13% (inactive) | –
8 | CCOc1ccc(C2=C(C(C)=O)Sc3nnc(C)n3N2C(C)=O)cc1 | 9.3% (inactive) | –
9 | Cc1c(C(=O)N(C)C)sc2c1c(=O)n(-c1ccc(Cl)c(Cl)c1)c(=O)n2CC(=O)Nc1ccc(Br)cc1F | -22.1% (inactive) | –
10 | Cc1ccc([C@H]2Nc3ccc(S(=O)(=O)Nc4cccc(Cl)c4C)cc3[C@H]3C=CC[C@H]32)cc1 | -20.1% (inactive) | –
11 | CCc1cccc(NC(=O)CSc2ncccc2C(=O)Oc2ccccc2Cl)c1 | -4.88% (inactive) | –
12 | O=c1c(O)c(-c2cc(O)c(O)c(O)c2)oc2cc(O)cc(O)c12 | 11.3% (inactive) | –
13 | COC(=O)c1c(NC(=O)CS(=O)(=O)c2ccc(C)cc2)sc2c1CCCCC2 | 8.66% (inactive) | –
14 | COc1ccc(C(=O)/C=C/c2cn(CC(O)CN(CC(C)C)CC(C)C)c3ccccc23)cc1OC (stereo not given) | -33.5% (inactive) | –
15 | CCOC(=O)C1CCCN(c2c(C(=O)c3ccc(C)cc3)cnc3ccc(OCC)cc23)C1 (stereo not given) | -35.2% (inactive) | –
16 | CCCCCC(=O)N1c2ccccc2C(C)(c2ccccc2)CC1(C)C (stereo not given) | -32.1% (inactive) | –
17 | COc1cc(C2C(C(=O)Nc3ccccc3C)=C(C)Nc3nc(SCc4cc(C)ccc4C)nn32)ccc1O (stereo not given) | 15.6% (inactive) | –
18 | CCC(=O)C1=C(c2ccc(OC)c(OC)c2)N(C(=O)CC)n2c(CC)nnc2S1 | 9.52% (inactive) | –
19 | COc1ccc(C2C=C(c3ccc(Br)cc3)Nc3nnnn32)c(OC)c1 (stereo not given) | 6.25% (inactive) | –
20 | CCCc1cc(=O)oc2c3c(ccc12)OCN(Cc1ccc(OC)cc1)C3 | -28.7% (inactive) | –
21 | CCC(C)NC(=O)CSc1nc2cc3c(cc2c(=O)n1Cc1ccc(C(=O)NCCc2ccc(OC)c(OC)c2)cc1)OCO3 (stereo not given) | 1.89% (inactive) | –
22 | Cc1nnc(SCC(=O)NCc2ccccc2F)c2nn(-c3ccc(Cl)cc3)c(C)c12 | 6.11% (inactive) | –
23 | O=C(CSc1nc2ccsc2c(=O)n1-c1ccc(Br)cc1)NCc1ccccc1 | -5.48% (inactive) | –
24 | CCc1ccc(C(=O)c2c(N)c(-c3nc(-c4ccc5c(c4)OCO5)cs3)c3ccccn23)cc1 | -25.3% (inactive) | –
25 | COc1ccc(Cl)cc1NC(=O)CSc1nc(=O)[nH]c2c1CCC2 | 8.64% (inactive) | –
26 | COc1ccc2c(c1)c1c(c(=O)n(-c3ccc(OC)c(OC)c3)c(=O)n1Cc1ccccc1C)n2C | -27.4% (inactive) | –
27 | O=C(CCS(=O)(=O)c1ccccc1)N(Cc1cccnc1)c1nc2c(Cl)cccc2s1 | 8.8% (inactive) | –
28 | Cc1ccc2scc(N3CCN(c4cccc(C(F)(F)F)c4)CC3)c(=O)c2c1 | 5% (inactive) | –
29 | Cc1ccc(-n2nc3c(=O)n(CCCC(=O)NCCc4ccccc4Cl)nc(C)c3c2C)cc1 | -24% (inactive) | –
30 | Cc1nn(C(=O)c2cccc([N+](=O)[O-])c2C)c(C)c1S(=O)(=O)N1CCCCCC1 | -15.4% (inactive) | –
